The text below walks through data of the supplement of paper PMC7156485.

What all share (details): concentration: 10 µM; 24 h
Test [1] has as its system HCC1569. As to the kind of experiment: cell number relative to DMSO (% of DMSO); higher = more cells (less growth inhibition / toxicity). Put shortly:
(§1)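 HCC1569 and TDF cells (800 per well, 384-well plates, RPMI with 10% FBS) were treated with compounds at 10 µM for 24 h at 37 °C, in triplicate. Cells were fixed in 3.7% formaldehyde and stained with a rabbit anti-H1.0 antibody, an AlexaFluor 647 secondary and DAPI; six fields per well were imaged at ×10. H1.0 nuclear intensity or cell number is expressed as percent of the plate DMSO control, taking the median of replicates. HCC1569 values were smoothed for positional effects.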

Test [2] has as its system TDF. Described as above. Put shortly: as §1
Test [3] concerns TDF. The test is described as follows: H1.0 immunofluorescence intensity relative to DMSO (% of DMSO); higher = stronger H1.0 induction, active = 120 or more. The procedure, abridged: as §1
Test [4] has as its system HCC1569. As to the kind of experiment: H1.0 immunofluorescence intensity relative to DMSO (% of DMSO); higher = stronger H1.0 induction, active = 140 or more. The procedure, abridged: as §1
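Wherever H1.0 immunofluorescence intensity relative to DMSO is given: TDF is a line of transformed human dermal fibroblasts of mesenchymal origin.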
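Wherever cell number relative to DMSO is given: TDF denotes transformed human dermal fibroblasts of mesenchymal origin.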

Turning to `CCCCCCCCCCCCCCCC(=O)NCCO` [Palmitoylethanolamide], the cell number amounted to 104 with HCC1569 [1] and 101 in the test on TDF [2]. The H1.0 immunofluorescence intensity was 92.4 (inactive) with TDF [3] and 90.6 (inactive) in the test with HCC1569 [4].

`CCCCCCCCCCCCCCCCOCC(COCC(F)(F)F)OP(=O)([O-])OC.[Li+]` (configuration not stated): the results for the cell number in the test on HCC1569 [1] and in the test with TDF [2] were 102 and 93.8, respectively. The results for the H1.0 immunofluorescence intensity with TDF [3] and with HCC1569 [4] were 99.5 (inactive) and 92.3 (inactive), respectively.

In the case of `COc1ccc(CC2c3cc(OC)c(OC)cc3CC[N+]2(C)CCC(=O)OCCCCCOC(=O)CC[N+]2(C)CCc3cc(OC)c(OC)cc3C2Cc2ccc(OC)c(OC)c2)cc1OC.O=S(=O)([O-])c1ccccc1.O=S(=O)([O-])c1ccccc1` (configuration not stated) [Atracurium besylate], the cell number with HCC1569 [1] came out at 98.9; in the test with TDF [2], 103. Besides, the values for the H1.0 immunofluorescence intensity in the test on TDF [3] and with HCC1569 [4] were 94.5 (inactive) and 110 (inactive), respectively.

With `CCCCC#Cc1nc(N)c2ncn(C3OC(C(=O)NCC)C(O)C3O)c2n1` (configuration not stated), the cell number in the test with HCC1569 [1] came out at 93.3; in the test with TDF [2], 99.3. Moreover, the H1.0 immunofluorescence intensity was 95.2 (inactive) with TDF [3] and 110 (inactive) in the test with HCC1569 [4].

Take `CCN(CC)CCOCCOC(=O)C1(c2ccccc2)CCCC1.O=C(O)CC(O)(CC(=O)O)C(=O)O` [Carbetapentane citrate]: the cell number was 86.4 with HCC1569 [1] and 89 with TDF [2]. Besides, the results for the H1.0 immunofluorescence intensity in the test with TDF [3] and in the test with HCC1569 [4] were 107 (inactive) and 97.4 (inactive), respectively.

Consider `CSc1ccc2c(c1)N(CCC1CCCCN1C)c1ccccc1S2.Cl` (configuration not stated) [Thioridazine hydrochloride], for which the cell number in the test on HCC1569 [1] turned out to be 86.6; with TDF [2], 90.6. For the same molecule, the H1.0 immunofluorescence intensity is 110 (inactive) in the test with TDF [3] and 155 (active) in the test with HCC1569 [4].

Turning to `O=C(Nc1ccc(Cl)cc1)C1CCCN(C(=O)c2cccc(-c3ccco3)c2)C1` (configuration not stated), the values for the cell number in the test with HCC1569 [1] and in the test with TDF [2] were 86.8 and 98.7, respectively. Moreover, the H1.0 immunofluorescence intensity in the test on TDF [3] is 95.1 (inactive); with HCC1569 [4], 116 (inactive).

As to `C[N+](C)(C)CCCCCC[N+](C)(C)C.[Br-].[Br-]` [Hexamethonium bromide], the cell number turned out to be 104 in the test on HCC1569 [1] and 103 in the test on TDF [2]. Further, the figures for the H1.0 immunofluorescence intensity with TDF [3] and in the test with HCC1569 [4] were 98.5 (inactive) and 102 (inactive), respectively.
